# Where “and” joins values, the source holds several entries; their conditions need not be identical. Equal entries are not always repeated. Records with an inconclusive call do not appear. Calls of active or inactive are those of the source. Rule as the data show it, unless noted: active = inhibition above about 80%; inactive = the rest.
# Legend:
# [1] = viability loss in pontine glioma line – cell-based, SU-DIPG-XIII, MIPE4.0, CellTiter-Glo, qHTS, dose response (AID 1347061; cut-off not given, nearly all actives have AC50 up to about 37 µM;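 also: cells exposed to compound for 48 hours before readout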); settings: CellTiter-Glo ATP luminescence
# [2] = viability loss in pontine glioma line – cell-based, JHH-DIPG-1, MIPE4.0, CellTiter-Glo, qHTS, dose response (AID 1347062; cut-off not given, nearly all actives have AC50 up to about 27 µM;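 also: cells exposed to compound for two days before readout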); settings: JHH-DIPG-1 viability, CellTiter-Glo ATP luminescence
# [3] = viability loss in pontine glioma line – cell-based, SU-DIPG-IV, MIPE4.0, CellTiter-Glo, qHTS, dose response (AID 1347063; cut-off not given, nearly all actives have AC50 up to about 30 µM;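 also: compound exposure lasted 48 hours before the viability readout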); settings: CellTiter-Glo ATP luminescence
# [4] = viability loss in pontine glioma line – cell-based, SU-DIPG-XIII, MIPE5.0, CellTiter-Glo, qHTS, dose response (AID 1347064; cut-off not given, nearly all actives have AC50 up to about 23 µM;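 also: cells exposed to compound for 48 hours before the viability read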); settings: CellTiter-Glo ATP luminescence
# [5] = viability loss in pontine glioma line – cell-based, SU-DIPG-XXV, MIPE5.0, CellTiter-Glo, qHTS, dose response (AID 1347065; cut-off not given, nearly all actives have AC50 up to about 26 µM;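 also: cells exposed to compound for 48 hours before ATP readout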); settings: CellTiter-Glo ATP luminescence
# [6] = growth inhibition of DIPG cells – cell-based, MIPE4.0 library, CellTiter-Glo luminescence, qHTS (AID 1347066; cut-off not given, nearly all actives have AC50 up to about 30 µM;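 also: cells exposed to compound for 48 hours before readout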); settings: SU-DIPG-VI viability, CellTiter-Glo ATP luminescence
# [7] = JHH-DIPG-1 glioma cell viability, MIPE5.0 library, CellTiter-Glo luminescence, qHTS (AID 1347067; cut-off not given, nearly all actives have AC50 up to about 26 µM;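 also: cells exposed to compound for 48 hours before readout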); settings: JHH-DIPG-1 glioma viability, CellTiter-Glo ATP luminescence
# [8] = growth inhibition of DIPG cells – cell-based, MIPE5.0 library, qHTS (AID 1347068; cut-off not given, nearly all actives have IC50 up to about 30 µM;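 also: cells exposed to compound for 48 hours before viability readout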); settings: SU-DIPG-XXV viability
# [9] = viability loss with induced miR-34 in A549 – imaging, A549 dox-inducible miR-34, nuclei and caspase counts, primary screen (AID 1347080;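 active = compounds whose cell count with miR-34 switched on is under 0.7 times the count with it off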); settings: A549 miR-34 inducible, Hoechst nuclei count, 48 h
# [10] = compounds altering HSF1 focus formation in cells – imaging, Selleck Cancer Library (AID 1347162; in the data active = plate-normalised HSF1 focus index below about 0.46); settings: human cells, HSF1 nuclear foci imaging, at 10 µM; SSMD: measured here: HSF1 foci SSMD mean; cell count: measured here: cell number; plate-normalised HSF1 focus index: stronger effect = lower value
# [11] = MELAS cybrid and Rieske KO viability enhancers – cell-based, MELAS cybrids, Rieske KO mouse fibroblasts, CellTiter-Glo, primary screen (AID 1508586;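 active = mean z-score across replicates of 1.96 or higher in either the MELAS or the Rieske mutant cell line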;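 also: z relative to plate mean and SD of compound and empty wells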); settings: low glucose
# [12] = growth inhibition, single agent or in combination, cell-based, chromothripsis tumors, cisplatin or BGB combos (AID 1671449); settings: LFS_MB_P medulloblastoma cells;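 also: cells exposed for 96 hours; 0% = vehicle DMSO and 100% = killing by high DMSO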
# [13] = growth inhibition, single agent and combos, cell-based, chromothripsis tumors, cisplatin or BGB combos (AID 1671450); settings: HDN33 neuroblastoma cells, stronger effect = higher value;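 also: cells exposed to compound for four days; 0% = vehicle DMSO and 100% = cell killing by high DMSO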
# [14] = growth inhibition, single agents and combos, ICB984, cell-based, cisplatin or BGB combos, synergistic combos for chromothripsis tumors (AID 1671451; call rule not given here;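 also: cells exposed for 96 hours before readout; 0% = vehicle DMSO and 100% = killing by high DMSO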); settings: ICB984 medulloblastoma cells, drug combinations, stronger effect = higher value
# [15] = growth inhibition, single agents and combos, HTB85, cell-based, BGB or cisplatin IC20 combos, synergistic combos for chromothripsis tumors (AID 1671453); settings: HTB85 osteosarcoma cells, drug combinations, stronger effect = higher value;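 also: cells exposed for 96 hours before readout; 0% = vehicle DMSO and 100% = high DMSO killing control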
# [16] = growth inhibition, MDA-MB-436, cell-based, BGB or cisplatin combos, synergistic combos for chromothripsis tumors (AID 1671458; call rule not given here;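 also: cells exposed for 96 hours; 0% = vehicle DMSO and 100% = killing by high DMSO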); settings: MDA-MB-436 breast carcinoma growth inhibition, drug combinations, stronger effect = higher value
# [17] = BT084 cell growth, single and combined drugs, ICGC_MB145, cisplatin and BGB IC40 combos (AID 1671461); settings: BT084 medulloblastoma cells, drug combinations, stronger effect = higher value;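 also: cells exposed to drugs for 96 hours; 0% = vehicle DMSO and 100% = high DMSO full killing control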
# [18] = RCMB18 cell growth, single agent and combined, cisplatin and BGB IC40 combos (AID 1671462); settings: RCMB18 medulloblastoma cells, stronger effect = higher value;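 also: cells exposed to compound for four days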
# [19] = CRL1545 cell growth, single agent and combined, cisplatin and BGB IC20 combos (AID 1671464); settings: CRL1545 osteosarcoma cells, stronger effect = higher value;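 also: cells exposed to compound for 96 hours before readout; 0% = vehicle DMSO and 100% = high DMSO killing control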
# [20] = measured here: with BGB IC20 combination, at 0.5 µM
# [21] = measured here: with cisplatin IC20 combination, at 0.5 µM
smiles,measurement,setting,value
Nc1ccccc1NC(=O)c1ccc(CNC(=O)OCc2cccnc2)cc1,AC50,[1],14.8 µM (active)
same,AC50,[2],4.69 µM (active)
same,AC50,[3],1.32 µM (active)
same,AC50,[4],3.32 µM (active)
same,AC50,[5],2.35 µM (active)
same,AC50,[6],3.72 µM (active)
same,AC50,[7],2.95 µM (active)
same,IC50,[8],5.25 µM (active)
same,fold change,"[9]; stronger effect = lower value, cell number ratio, induced over uninduced",0.935 (inactive) and 1.04 (inactive)
same,fold change,[9]; measured here: relative caspase fold change +Dox/-Dox,1.69 and 0.81
same,cell count,"[9]; measured here: total cells with miR-34 induction, stronger effect = lower value",3300 and 2250
same,cell count,[9]; measured here: total cells without miR-34 induction,3530 and 2180
same,SSMD,[10],2.19
same,cell count,[10],6960
same,plate-normalised HSF1 focus index,[10],1.11 (inactive)
same,z-score,"[11]; MELAS cybrid survival, CellTiter-Glo 48 h, stronger effect = higher value",-0.681 (inactive)
same,z-score,"[11]; Rieske KO mouse fibroblast survival, CellTiter-Glo 72 h",-1.12
same,inhibition,"[12]; at 0.5 µM, stronger effect = higher value",20.5% (inactive) and 31.3% (inactive)
same,inhibition,"[12]; measured here: combination with BGB IC20, at 0.005 µM",9.17% and -14%
same,inhibition,"[12]; measured here: combination with BGB IC40, at 0.005 µM",-20.6% and -27.1%
same,inhibition,"[12]; measured here: combination with BGB IC40, at 0.05 µM",-4.42% and -24.6%
same,inhibition,"[12]; measured here: combination with cisplatin, at 0.5 µM, stronger effect = higher value",46.4% and 85.2%
same,inhibition,"[12]; measured here: combination with cisplatin, at 5 µM, stronger effect = higher value",118% and 115%
same,inhibition,"[13]; BGB combo, at 5 µM",97.1% and 92.4%
same,inhibition,[13]; at 0.5 µM,44% (inactive) and 41% (inactive)
same,inhibition,"[13]; cisplatin combo, at 5 µM",99.7% and 97%
same,inhibition,[13]; [20],39.9% and 34.6%
same,inhibition,[13]; [21],48.7% and 57.6%
same,inhibition,"[13]; single agent, at 5 µM",99.3% and 93.9%
same,inhibition,"[14]; BGB IC20 combo, at 0.005 µM",36.5% and 11%
same,inhibition,"[14]; BGB IC40 combo, at 0.005 µM",24.4% and 20.7%
same,inhibition,"[14]; BGB IC40 combo, at 0.05 µM",97.8% and 93%
same,inhibition,[14]; at 0.5 µM,-31.6% (inactive) and -19.6% (inactive)
same,inhibition,"[14]; cisplatin combo, at 0.05 µM",97.7% and 92.8%
same,inhibition,"[14]; cisplatin combo, at 0.5 µM",-49.4% and -14.7%
same,inhibition,"[14]; cisplatin combo, at 5 µM",10.2% and -21.6%
same,inhibition,"[14]; measured here: 5 uM single agent, at 5 µM",20% and -23%
same,inhibition,[15]; at 0.5 µM,57.3% (inactive) and 32.6% (inactive)
same,inhibition,"[15]; measured here: with BGB IC20, at 0.5 µM",48% and 25.2%
same,inhibition,"[15]; measured here: with BGB IC20, at 5 µM",97.7% and 98.3%
same,inhibition,"[15]; measured here: with cisplatin IC20, at 0.5 µM",80.3% and 42.5%
same,inhibition,"[15]; measured here: with cisplatin IC20, at 5 µM",99.8% and 98.9%
same,inhibition,"[15]; single agent, at 5 µM",99.3% and 97.6%
same,inhibition,[16]; at 0.5 µM,18.4% (inactive) and 2.92% (inactive)
same,inhibition,"[16]; measured here: BGB combination, at 0.5 µM",16.3% and -2.7%
same,inhibition,"[16]; measured here: BGB combination, at 5 µM",55.1% and 44.4%
same,inhibition,"[16]; measured here: cisplatin combination, at 0.5 µM",15.5% and -5.2%
same,inhibition,"[16]; measured here: cisplatin combination, at 5 µM",49.1% and 36.5%
same,inhibition,[17]; at 0.5 µM,46.5% (inactive) and 28.3% (inactive)
same,inhibition,"[17]; cisplatin combination, at 0.5 µM",67% and 52.4%
same,inhibition,"[17]; cisplatin combination, at 5 µM",97.3% and 96.5%
same,inhibition,"[17]; measured here: BGB IC40 combination 0.05 uM, at 0.05 µM",51.3% and 7.15%
same,inhibition,"[17]; single agent, at 5 µM",87.5% and 72.2%
same,inhibition,[18]; at 0.5 µM,49.1% (inactive) and 37.1% (inactive)
same,inhibition,"[18]; cisplatin combo, at 5 µM",94.3% and 95%
same,inhibition,"[18]; measured here: BGB IC40 combination, at 0.05 µM",11.6% and 4.4%
same,inhibition,"[18]; measured here: combination with cisplatin, at 0.5 µM",71.2% and 58%
same,inhibition,"[18]; single agent, at 5 µM",95.5% and 86.6%
same,inhibition,[19]; at 0.5 µM,74.5% (inactive) and 39.4% (inactive)
same,inhibition,[19]; [20],71.4% and 25.4%
same,inhibition,[19]; [21],76.1% and 45.2%
same,inhibition,"[19]; single agent, at 0.05 µM",28.6% and -12.8%
same,inhibition,"[19]; single agent, at 5 µM",73.7% and 44.8%
